# Measurements published in publication PMC5540273 (PLoS ONE, 2017).
# Test system: BTK
# Settings: concentration: 1 μM, replicates: in singlicate; n = 1
# 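Note: KINOMEscan kinase panel screen.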
row,Compound,%Inh [%]
1,Cc1ccc(NC(=O)Nc2ccc(Cl)c(C(F)(F)F)c2)cc1-c1ccc(C(=O)Nc2ccncc2)cc1 [GSK1398470],0
2,FC(F)(F)c1ccccc1-c1cc(-c2c[nH]nc2-c2ccccn2)ccn1 [GW679396],0
3,COC(=O)c1cccc(NC(=O)NC2CCN(c3ccnc(Nc4ccc(F)cc4)n3)C2)c1 (centres unmarked) [GSK1379725],0
4,Fc1ccc(-c2nn3cccc(F)c3c2-c2ccncc2)cc1 [GW475620],0
5,Cc1ccc(NC(=O)Nc2ccc(Cl)cc2)cc1-c1ccc(C(=O)Nc2ccncc2)cc1 [GSK1398472],0
6,COC(=O)C(Cc1ccccc1)NC(=O)NC1CCN(c2ccnc(Nc3ccc(F)cc3)n2)C1 (centres unmarked) [GSK1379714],30
7,COc1ccc(Nc2nccc(NCCNC(=O)Nc3cc(C)ccc3C)n2)cc1 [GSK1379899],0
8,Fc1ccc(-c2nc3n(c2-c2ccncc2)CCS3)cc1 [GI98581],0
9,CC(=O)c1cccc(NC(=O)NC2CCN(c3ccnc(Nc4ccc(F)cc4)n3)C2)c1 (centres unmarked) [GSK1379710],0
10,Cc1ccc(-c2nc(Nc3ccncc3)c3ccccc3n2)s1 [GSK189015],0
11,O=c1cc(N2CCOCC2)nc2n(Cc3cccc(Cl)c3Cl)c3ccccc3n12 [GSK2299009],0
12,Cc1ccccc1Cn1ccn2c(=O)cc(N3CCOCC3)nc12 [GSK2269905],0
13,O=C(Nc1n[nH]c2nc(-c3cccs3)c(Br)cc12)C1CCCC1 [SB-743341],26
14,Cn1cncc1-c1cc2c(Nc3ccc(OCc4ccccc4)cc3)ncnc2cn1 [GW281179],0
15,CNc1nc(-c2ccc3c(N)n[nH]c3c2)cc(N2C[C@@H](C(=O)NC3CCCCC3)OC[C@H]2C)n1 [GSK2375584],7
16,COc1cccc(C2=C(Nc3cc(Cl)c(O)c(Cl)c3)C(=O)NC2=O)c1 [SB-390767],0
17,Cn1cnc2c(N)ncnc21 [SKF-97623],0
18,O=c1cc(N2CCOCC2)nc2n(Cc3ccccc3F)ccn12 [GSK2297428],0
19,COc1ccc(-c2coc3ccc(-c4nnc(C)o4)cc23)cc1,0

row,Compound,%Inh [%]
1,Cc1ccccc1-c1cc(-c2c[nH]nc2-c2ccccn2)ccn1 [GW680061],3
2,Nc1cccc(-c2ccc3c(N)n[nH]c3c2)n1 [GSK2192730],0
3,CNC(=O)c1ccc(C)c(-n2c(C)cc(OCc3ccc(F)cc3F)c(Br)c2=O)c1,0
4,O=C(Nc1n[nH]c2nc(-c3ccco3)c(Br)cc12)C1CCN(Cc2ccccc2)C1.O=C(O)[C@H](O)[C@@H](O)C(=O)O (centres unmarked) [SB-742034],0
5,NS(=O)(=O)c1cccc(N/C=C2\C(=O)Nc3ccc(S(=O)(=O)Cc4c(Cl)cccc4Cl)cc32)c1 [GSK398099],0
6,c1ccc(-c2ccnc3[nH]ccc23)cc1 [SB-693578],0
7,CNc1nc(-c2ccc3c(N)n[nH]c3c2)cc(N2C[C@@H](C(=O)Nc3ccccc3)CC[C@H]2C)n1 [GSK2298859],0
8,COC(=O)c1cccc(NC(=O)NC2CCN(c3ccnc(Nc4ccc(OC)cc4)n3)C2)c1 (centres unmarked) [GSK1379746],2
9,COc1ccc(Nc2nccc(-c3ccc(NC(=O)c4cc5cc(F)ccc5[nH]4)cc3)n2)cc1 [GSK1229496],0
10,Cl.Cl.Cl.N#Cc1ccc(CCNc2nccc(-c3cccc(CN4CCNCC4)c3)n2)cc1 [GSK2137462],0
11,O=C(Nc1n[nH]c2cc(-c3ccsc3)ccc12)C1CC1 [SB-732932],10
12,COc1ccc(Nc2nccc(N3CCC(NC(=O)c4cc5ccccc5s4)C3)n2)cc1 (centres unmarked) [GSK1379738],0
13,COc1ccc2cc(-c3nc(-c4ccccc4C(C)C)[nH]c3-c3ccncc3)ccc2c1 [SB-660566],0
14,CC[C@@H]1CO[C@H](C(=O)Nc2ccccc2)CN1c1cc(-c2ccc3c(N)n[nH]c3c2)nc(NC)n1 [GSK2376236],0
15,Cc1ccc(NC(=O)c2ccc(Cl)cc2)cc1-c1ccc(C(=O)Nc2ccncc2)cc1 [GSK1398467],0
16,COc1cccc(NC(=O)Nc2ccc(C)c(-c3ccc(C(=O)Nc4ccncc4)cc3)c2)c1 [GSK1398474],0
17,COc1ccc(CSc2nnc(-c3ccc4c(c3)CCO4)o2)cc1,0
18,Cc1cccc2c(-c3ccncn3)c(-c3ccc(F)cc3)nn12 [GW515532],0

# Test system: BUB1
# Settings: concentration: 1 μM, replicates: in singlicate; n = 1
row,Compound,%Inh [%]
1,Cc1ccc(NC(=O)Nc2ccc(Cl)c(C(F)(F)F)c2)cc1-c1ccc(C(=O)Nc2ccncc2)cc1 [GSK1398470],9
2,FC(F)(F)c1ccccc1-c1cc(-c2c[nH]nc2-c2ccccn2)ccn1 [GW679396],0
3,COC(=O)c1cccc(NC(=O)NC2CCN(c3ccnc(Nc4ccc(F)cc4)n3)C2)c1 (centres unmarked) [GSK1379725],0
4,Fc1ccc(-c2nn3cccc(F)c3c2-c2ccncc2)cc1 [GW475620],53
5,Cc1ccc(NC(=O)Nc2ccc(Cl)cc2)cc1-c1ccc(C(=O)Nc2ccncc2)cc1 [GSK1398472],43
6,COC(=O)C(Cc1ccccc1)NC(=O)NC1CCN(c2ccnc(Nc3ccc(F)cc3)n2)C1 (centres unmarked) [GSK1379714],32
7,COc1ccc(Nc2nccc(NCCNC(=O)Nc3cc(C)ccc3C)n2)cc1 [GSK1379899],0
8,Fc1ccc(-c2nc3n(c2-c2ccncc2)CCS3)cc1 [GI98581],53
9,CC(=O)c1cccc(NC(=O)NC2CCN(c3ccnc(Nc4ccc(F)cc4)n3)C2)c1 (centres unmarked) [GSK1379710],33
10,Cc1ccc(-c2nc(Nc3ccncc3)c3ccccc3n2)s1 [GSK189015],34
11,O=c1cc(N2CCOCC2)nc2n(Cc3cccc(Cl)c3Cl)c3ccccc3n12 [GSK2299009],0
12,Cc1ccccc1Cn1ccn2c(=O)cc(N3CCOCC3)nc12 [GSK2269905],0
13,O=C(Nc1n[nH]c2nc(-c3cccs3)c(Br)cc12)C1CCCC1 [SB-743341],0
14,Cn1cncc1-c1cc2c(Nc3ccc(OCc4ccccc4)cc3)ncnc2cn1 [GW281179],34
15,CNc1nc(-c2ccc3c(N)n[nH]c3c2)cc(N2C[C@@H](C(=O)NC3CCCCC3)OC[C@H]2C)n1 [GSK2375584],36
16,COc1cccc(C2=C(Nc3cc(Cl)c(O)c(Cl)c3)C(=O)NC2=O)c1 [SB-390767],2
17,Cn1cnc2c(N)ncnc21 [SKF-97623],22
18,O=c1cc(N2CCOCC2)nc2n(Cc3ccccc3F)ccn12 [GSK2297428],0
19,COc1ccc(-c2coc3ccc(-c4nnc(C)o4)cc23)cc1,0

row,Compound,%Inh [%]
1,Cc1ccccc1-c1cc(-c2c[nH]nc2-c2ccccn2)ccn1 [GW680061],35
2,Nc1cccc(-c2ccc3c(N)n[nH]c3c2)n1 [GSK2192730],0
3,CNC(=O)c1ccc(C)c(-n2c(C)cc(OCc3ccc(F)cc3F)c(Br)c2=O)c1,0
4,O=C(Nc1n[nH]c2nc(-c3ccco3)c(Br)cc12)C1CCN(Cc2ccccc2)C1.O=C(O)[C@H](O)[C@@H](O)C(=O)O (centres unmarked) [SB-742034],0
5,NS(=O)(=O)c1cccc(N/C=C2\C(=O)Nc3ccc(S(=O)(=O)Cc4c(Cl)cccc4Cl)cc32)c1 [GSK398099],34
6,c1ccc(-c2ccnc3[nH]ccc23)cc1 [SB-693578],58
7,CNc1nc(-c2ccc3c(N)n[nH]c3c2)cc(N2C[C@@H](C(=O)Nc3ccccc3)CC[C@H]2C)n1 [GSK2298859],22
8,COC(=O)c1cccc(NC(=O)NC2CCN(c3ccnc(Nc4ccc(OC)cc4)n3)C2)c1 (centres unmarked) [GSK1379746],75
9,COc1ccc(Nc2nccc(-c3ccc(NC(=O)c4cc5cc(F)ccc5[nH]4)cc3)n2)cc1 [GSK1229496],29
10,Cl.Cl.Cl.N#Cc1ccc(CCNc2nccc(-c3cccc(CN4CCNCC4)c3)n2)cc1 [GSK2137462],0
11,O=C(Nc1n[nH]c2cc(-c3ccsc3)ccc12)C1CC1 [SB-732932],20
12,COc1ccc(Nc2nccc(N3CCC(NC(=O)c4cc5ccccc5s4)C3)n2)cc1 (centres unmarked) [GSK1379738],49
13,COc1ccc2cc(-c3nc(-c4ccccc4C(C)C)[nH]c3-c3ccncc3)ccc2c1 [SB-660566],89
14,CC[C@@H]1CO[C@H](C(=O)Nc2ccccc2)CN1c1cc(-c2ccc3c(N)n[nH]c3c2)nc(NC)n1 [GSK2376236],0
15,Cc1ccc(NC(=O)c2ccc(Cl)cc2)cc1-c1ccc(C(=O)Nc2ccncc2)cc1 [GSK1398467],47
16,COc1cccc(NC(=O)Nc2ccc(C)c(-c3ccc(C(=O)Nc4ccncc4)cc3)c2)c1 [GSK1398474],0
17,COc1ccc(CSc2nnc(-c3ccc4c(c3)CCO4)o2)cc1,0
18,Cc1cccc2c(-c3ccncn3)c(-c3ccc(F)cc3)nn12 [GW515532],65
